# The supplement of paper PMC6411743
# ± gives the standard deviation of the averaged measurements. About 5,400 targets were measured; listed, in parts, are those with the largest changes and a random draw of the rest.
# Target: T1, UniProt Q13188|Q13188-2
# T1 sequence (whole entry): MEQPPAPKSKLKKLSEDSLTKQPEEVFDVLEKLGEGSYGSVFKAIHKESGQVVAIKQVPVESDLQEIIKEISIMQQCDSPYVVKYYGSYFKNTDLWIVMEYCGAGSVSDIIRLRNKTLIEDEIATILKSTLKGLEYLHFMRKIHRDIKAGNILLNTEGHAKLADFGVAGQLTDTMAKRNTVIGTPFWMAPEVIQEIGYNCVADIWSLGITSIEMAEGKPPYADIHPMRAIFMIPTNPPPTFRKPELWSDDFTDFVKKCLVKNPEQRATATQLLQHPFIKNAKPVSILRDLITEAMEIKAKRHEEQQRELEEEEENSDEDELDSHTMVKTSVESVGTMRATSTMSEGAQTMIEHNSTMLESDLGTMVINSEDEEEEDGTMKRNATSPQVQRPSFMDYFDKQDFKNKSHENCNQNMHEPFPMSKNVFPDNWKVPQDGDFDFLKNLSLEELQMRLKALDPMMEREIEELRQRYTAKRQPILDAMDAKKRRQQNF
# Test: NP40-soluble protein abundance relative to vehicle (solubility fold change) (ratio); higher = more soluble protein in presence of GTP
# Experimental: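 Solubility proteome profiling in Jurkat crude lysate. Lysate was treated with Mg-GTP (0.1-10 mM) for 10 min at room temperature and 3 min at 37 °C, then solubilised with 0.8% NP40 and benzonase, followed by ultracentrifugation. Proteins were quantified by TMT10 LC-MS/MS; the value is the NP40-soluble abundance relative to the NP40-processed vehicle, from 3 independent experiments.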
structure (smiles),measurement,setting,value
Nc1nc2c(ncn2[C@@H]2O[C@H](COP(=O)(O)OP(=O)(O)OP(=O)(O)O)[C@@H](O)[C@H]2O)c(=O)[nH]1 [guanosine triphosphate],NP40-soluble protein abundance,concentration: 0.1mM,0.978 ± 0.064
same,NP40-soluble protein abundance,concentration: 0.5mM,0.985 ± 0.036
same,NP40-soluble protein abundance,concentration: 1mM,0.98 ± 0.057
same,NP40-soluble protein abundance,concentration: 2mM,0.982 ± 0.048
same,NP40-soluble protein abundance,concentration: 4mM,0.96 ± 0.049
same,NP40-soluble protein abundance,concentration: 6mM,0.948 ± 0.052
same,NP40-soluble protein abundance,concentration: 8mM,0.972 ± 0.071
same,NP40-soluble protein abundance,concentration: 10mM,0.973 ± 0.088
